High-throughput results (PubChem)
Compounds with a hit are over-represented: about 5.2% of the library has one in this group of screens.
Luciferase inh = firefly luciferase inhibition; actives 2.2% (n = 72,000); Potency, µM (highest dose often 57.1 µM), usual class: inhibitors; purified firefly luciferase, luminescence, 8 min; P08659; AID 411; also: nearly all actives have a fitted effect of over 40% in size
Target sequence (P08659 whole entry, looked up): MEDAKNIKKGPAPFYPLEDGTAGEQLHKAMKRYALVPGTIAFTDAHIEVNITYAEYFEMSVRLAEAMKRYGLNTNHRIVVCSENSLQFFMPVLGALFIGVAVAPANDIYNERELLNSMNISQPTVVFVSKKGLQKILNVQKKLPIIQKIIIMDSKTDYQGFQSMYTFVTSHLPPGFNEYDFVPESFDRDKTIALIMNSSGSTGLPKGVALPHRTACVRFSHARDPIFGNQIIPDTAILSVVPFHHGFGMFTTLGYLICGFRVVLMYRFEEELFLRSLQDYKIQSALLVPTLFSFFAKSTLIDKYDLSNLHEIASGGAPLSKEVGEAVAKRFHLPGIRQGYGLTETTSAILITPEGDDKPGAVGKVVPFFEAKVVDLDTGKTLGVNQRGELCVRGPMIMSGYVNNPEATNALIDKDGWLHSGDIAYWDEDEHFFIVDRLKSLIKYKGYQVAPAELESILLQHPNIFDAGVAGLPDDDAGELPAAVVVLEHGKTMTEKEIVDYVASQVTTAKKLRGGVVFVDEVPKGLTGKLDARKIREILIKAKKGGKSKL
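Titration-based qHTS; buffer 50 mM imidazole pH 7.2, 50 mM KCl, 7 mM MgCl2, 10 uM ATP, 0.01% Tween 20, 0.05% BSA; luciferase/luciferin detector mix added after compound; 8 min, ambient; luminescence.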
Bst PK mod = alters activity of Bacillus stearothermophilus pyruvate kinase; purified pyruvate kinase, luminescence ATP production; ribose 5-phosphate activator present at AC10; Potency, µM; actives 1.2% (n = 51,000); in the data active = potency below about 11 µM; inconclusive = mostly about 12 µM to 25 µM;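 the screen sought inhibitors and activators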
HEK293 cAMP ctrl = raises cAMP in parental HEK293 cells, TSHR agonist counter-screen; parental HEK293 CNG cAMP sensor, membrane potential fluorescence; actives 2.5% (n = 73,000); Potency, µM (titrated, usually from 57.1 µM), actives largely listed as activators; AID 938; also: nearly all actives have a fitted effect of over 55% in size
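Parental HEK 293 cells stably expressing a cAMP-gated CNG channel were loaded with membrane potential dye containing 100 uM RO 20-1724 for 60 min. Compound added for 30 min; depolarization read as fluorescence intensity at 590 nm.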
TSHR agonist = TSH receptor (human) agonism. P16473. HEK293-CNG-TSHR cells (CNG channel as cAMP sensor), membrane potential dye, cAMP. Potency, µM (series often up to 57.1 µM), hits mostly activators. actives 0.48% (n = 73,000). AID 926; active = well fitted activation curve with a large enough effect in the main read-out, with a control signal flat, not every such curve was filed as active; inconclusive = small, poorly fitted or top-dose-only effect, or a change in a side signal; inactive = no such curve, though single readings can be large or run the other way; reference of the percent scale not stated here;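 also: the control signal comes from parental cells without the receptor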
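cAMP rise detected as CNG-channel membrane depolarization by fluorescent dye (emission 590 nm), 30 min after compound, following 60 min dye loading containing 100 uM RO 20-1724 at room temperature. Cells: TSHR/CNG HEK 293, with parental CNG HEK 293 as control.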
Of the large screens only hits and unclear results are named; the others gave an inactive call; ! = not confirmed by another sample. Unless noted, calls follow the shape of the dose curve; as a rule, active = well fitted curve in the direction sought with a large enough effect; inconclusive = small, poorly fitted or top-dose-only effect, or another doubt; inactive = no such curve, though single readings can be large; an effect the other way counts as inactive or inconclusive.

COc1ccc(-c2nnc(SCc3nnc(-c4ccc(Cl)cc4)o3)n2-c2ccccc2)cc1	HEK293 cAMP ctrl 16µM, TSHR agonist inconclusive (no result: Bst PK mod)
CCCCCOc1ccc(CN2CCOCC2)cc1Cl	Luciferase inh 25.1µM, HEK293 cAMP ctrl inconclusive, TSHR agonist inconclusive (no result: Bst PK mod)
CCC(C)(C(=O)NC1CCCC1)N(Cc1ccco1)C(=O)c1ccccn1 (stereo unspecified)	HEK293 cAMP ctrl inconclusive, TSHR agonist inconclusive
Cc1cc(NC(=O)CCn2c(=O)sc3ccccc32)no1	none
Cn1c(=O)oc2cc(S(=O)(=O)N3CCc4ccccc4C3)ccc21	none (no result: Bst PK mod)
CC(NC(=O)c1noc2c1CCCC2)c1ccccc1 (stereo unspecified)	none
CCCCCCN(C(=O)CCCCCN1C(=O)NC(c2ccc(C(C)(C)C)cc2)C(C(=O)OCc2ccccc2)=C1C)C(C(=O)NCCCC)c1ccc(OCC(=O)OC)c(C(=O)OC)c1 (stereo unspecified)	none (no result: Luciferase inh, Bst PK mod)
CCc1ccc(-c2cn3nc(C)c(C)nc3n2)cc1	Luciferase inh 1µM, Bst PK mod 1.49 (no result: HEK293 cAMP ctrl, TSHR agonist)
CCn1c(C)nc2cc(-c3nnc(-c4c(-c5ccccc5)noc4C)o3)ccc21	HEK293 cAMP ctrl 20µM, TSHR agonist inconclusive
COc1ccc(N2CCN(C(=O)CSc3nnc(C)c(=O)[nH]3)CC2)cc1	HEK293 cAMP ctrl 1.3µM, TSHR agonist inconclusive
CC(C)(C)c1ccc(S(=O)(=O)/C=C\C#N)cc1	HEK293 cAMP ctrl 25.1µM!, TSHR agonist inconclusive (no result: Bst PK mod)
c1ccc(-c2nn3c(C4COc5ccccc5O4)nnc3s2)cc1 (stereo unspecified)	none
CN(Cc1ccccc1)C(=O)c1ccccc1NC(=O)c1ccco1	none
Cc1ccc(C(=O)c2coc3ccc(O)c(CN4CCN(C)CC4)c23)cc1	HEK293 cAMP ctrl 12.6µM, TSHR agonist inconclusive
CCOC(=O)c1cnc2c(C(=O)OC)cccc2c1NCc1ccco1	none
COc1ccc(N2CCN(CCCNC(=O)c3cc4sccc4n3C)CC2)cc1	none (no result: Luciferase inh, Bst PK mod)
On1onc2c3cc(-c4ccccc4)nc3ccc21	none
O=C(c1ccc(COc2c(F)c(F)c(F)c(F)c2F)o1)N1CCOCC1	none (no result: TSHR agonist)
Clc1ccc(OCc2nn3c(-c4ccco4)nnc3s2)c(Cl)c1	HEK293 cAMP ctrl 31.6µM, TSHR agonist inconclusive
CCOC(=O)c1[nH]c(C)c(C(=O)NC2CCCC2)c1C	HEK293 cAMP ctrl 25.1µM, TSHR agonist inconclusive (no result: Bst PK mod)
COC(=O)c1ccc(Cn2cnc3c(cnn3-c3ccc(C)c(C)c3)c2=O)o1	HEK293 cAMP ctrl 3.2µM, TSHR agonist inconclusive
Cc1cccc(N(CC(=O)NC2CCCCC2)C(=O)c2c(C)noc2C)c1	HEK293 cAMP ctrl 16µM, TSHR agonist inconclusive
CCC(C)(C(=O)NC1CCCCC1)N(Cc1ccco1)C(=O)CNC(=O)c1ccccc1 (stereo unspecified)	HEK293 cAMP ctrl inconclusive, TSHR agonist inconclusive
CNC(=O)NC1CCCc2ccccc21 (stereo unspecified)	none (no result: Bst PK mod)
Cc1nc2scc(-c3cccs3)c2c(=O)n1-n1cccc1	HEK293 cAMP ctrl 31.6µM, TSHR agonist inconclusive (no result: Bst PK mod)
Cn1c(=O)c2cc(S(=O)(=O)N3CCOCC3)ccc2n(C)c1=O	none
O=C(Nc1nc(-c2ccccc2)cs1)c1cccs1	Luciferase inh 12.6µM, HEK293 cAMP ctrl inconclusive, TSHR agonist inconclusive (no result: Bst PK mod)
Cc1ccc(-c2nnc(Nc3ccccc3)o2)cc1	Luciferase inh 0.63µM, Bst PK mod 0.46
COc1ccc(NC(=O)CSc2nnc(N)s2)cc1	none (no result: Luciferase inh, Bst PK mod)
Cc1ccc(C(=O)Nc2ncc(Cc3ccc(F)cc3)s2)o1	Luciferase inh 20µM (no result: Bst PK mod)
COc1ccc(-c2noc(CCC(=O)NCCN(C)Cc3ccccc3)n2)cc1	HEK293 cAMP ctrl inconclusive, TSHR agonist inconclusive
O=C(CCN1C(=O)c2ccccc2C1=O)N1CCN(C(=O)c2ccccc2)CC1	TSHR agonist 25.1µM
Cc1cc(/C=N/n2cnnc2)c(C)n1-c1cccc(Cl)c1	TSHR agonist 25µM (no result: Bst PK mod)
CCOC(=O)c1ccc2ncc(C(=O)OCC)c(NCc3ccco3)c2c1	HEK293 cAMP ctrl 25.1µM, TSHR agonist inconclusive
CCOC(=O)CCSCC(=O)Nc1nnc(C)s1	none (no result: Bst PK mod, TSHR agonist)
O=S1(=O)C=C(Oc2ccc(F)cc2)c2ccccc21	none
CSc1nc(N2CCOCC2)c2c(c1C#N)CCCCC2	HEK293 cAMP ctrl 25µM, TSHR agonist inconclusive
COc1cccc(OC)c1C(=O)Nn1c(C2CCC2)nc2ccccc2c1=O	HEK293 cAMP ctrl 25.1µM, TSHR agonist inconclusive
Clc1cccc(C=NC=Nc2cccc(Cl)c2)c1	Luciferase inh 2µM (no result: Bst PK mod)
CC1=C(C(=O)Nc2cccnc2)C(c2cccnc2)n2nc(-c3cccs3)nc2N1 (stereo unspecified)	none
O=C(Nc1cccc(NS(=O)(=O)c2ccc(S(=O)(=O)NC3CC3)cc2)c1)c1ccccn1	none (no result: TSHR agonist)
COc1cccc(-c2nc3ccc(O)cc3c(=O)o2)c1	Luciferase inh inconclusive, Bst PK mod 11
O=C(COc1ccc(F)cc1Br)N1CCc2ccccc21	Luciferase inh 7.94µM
COc1ccc(-n2c(SCc3nnc(-c4ccccc4)o3)nnc2-c2ccccc2)cc1	HEK293 cAMP ctrl 20µM, TSHR agonist inconclusive
O=c1c2ccccc2sn1-c1cc(S(=O)(=O)N2CCOCC2)ccc1N1CCOCC1	Luciferase inh 12.6µM
CCOC(=O)CCc1c(C)c2ccc(OC(C)C(=O)OCC)c(C)c2oc1=O (stereo unspecified)	HEK293 cAMP ctrl 20µM, TSHR agonist inconclusive
Cn1cccc1C(=O)N1CCC[C@@]2(CCN(C(c3ccccc3)c3ccccc3)C2)C1	HEK293 cAMP ctrl 10µM, TSHR agonist inconclusive (no result: Bst PK mod)
CC(C)(C)n1nnnc1C(c1cccs1)N1CCCc2ccccc21 (stereo unspecified)	HEK293 cAMP ctrl 15.8µM, TSHR agonist inconclusive
O=C(OCC(=O)c1c[nH]c2ccccc12)c1ccco1	Luciferase inh 15.8µM, Bst PK mod inconclusive
COc1ccc2[nH]cc(CCNc3ncncc3-c3ccccc3OC)c2c1	HEK293 cAMP ctrl 3.16µM, TSHR agonist inconclusive (no result: Bst PK mod)
CCn1c(SCC(=O)N2CCCc3ccccc32)nc2cccnc21	none
O=c1oc(-c2cccs2)nc2scc(-c3cccs3)c12	Luciferase inh 12.6µM
O=C(Nc1cccnc1)c1cn(-c2ccccc2)nc1-c1cccs1	Luciferase inh 10µM, Bst PK mod 10
CC1CCCN(c2nc3ccsc3c(=O)s2)C1 (stereo unspecified)	HEK293 cAMP ctrl 25µM, TSHR agonist inconclusive (no result: Bst PK mod)
CC(C)(C)c1csc(NC(=O)c2cccs2)n1	Luciferase inh inconclusive (no result: Bst PK mod, TSHR agonist)
Cc1nc2nc(-c3ccccc3)cn2nc1C	Luciferase inh 12.6µM, HEK293 cAMP ctrl inconclusive, TSHR agonist inconclusive
O=C(COC(=O)C1CC1)c1c[nH]c2ccccc12	none
Cc1csc(SCc2nnc(-c3ccccc3Br)o2)n1	Luciferase inh 20µM (no result: Bst PK mod)
COc1ccc(-n2c(Cc3cc(=O)[nH]c(=O)[nH]3)nnc2SCc2ccccc2)cc1	none (no result: Bst PK mod)
CCC(C)(C(=O)NC1CCCC1)N(Cc1cccs1)C(C)=O (stereo unspecified)	none
